Screening results: PubChem BioAssay, National Center for Advancing Translational Sciences (NCATS)
The list is not random: actives were taken first. Their share in the collection is about 8.6%.
Lassa entry: qHTS for Inhibitors of binding or entry into cells for Lassa Virus | AID 720533, 2013 | Lassa virus pseudotyped entry inhibition, cell-based qHTS | 4.1% of 18,000 active | Potency, µM (doses to about 49.2 µM), inactives show at the highest dose activity change, negative = inhibition, most hits filed as inhibitors
Marburg entry: qHTS for Inhibitors of binding or entry into cells for Marburg Virus; 6.5% of 18,000 active; Potency, µM (titrated, usually from 49.2 µM), for the others: top-dose activity change, negative = inhibition, usual class: inhibitors; Marburg virus pseudotype entry/binding inhibition, cell-based
* hit, by the source's call; ? = inconclusive; . = not tested or not shown; ! = a repeat was not active; [ ] = dose if it differs, or a comment. Calls follow the shape of the full dose curve; tested in HEK293 cells. % is scaled to controls: 0 for no effect and ±100 for the full control effect; potency is read from the fitted curve at half-maximal effect.

SMILES	Lassa entry	Marburg entry
COc1cc(OC)c(OC)cc1CN1CCCC(c2nc(C)ncc2-c2ccc(F)cc2)C1 (centres undefined)	-13%	11µM*
CC(=O)Nc1ccc(OCCOCCOc2ccc(NC(C)=O)cc2)cc1	?	4%
COc1ccc2ncn(-c3cc(OC(C)c4ccccc4C(F)(F)F)c(C(N)=O)s3)c2c1 (centres undefined)	?	0.89µM*
C=CCOC(=O)N[C@H](C(C(=O)OC)=C(C)NCc1ccccc1)c1ccc(Br)cc1	-3%[8.59 µM]	7%[8.59 µM]
COc1cc([C@@H]2c3cc4c(cc3[C@@H](OC3OC5COC(C)OC5C(O)C3O)[C@H]3COC(=O)[C@H]23)OCO4)cc(OC)c1O (some centres undefined)	7.9µM*	?
COCOc1c2c(c(OCOC)c3c(OCOC)cccc13)C(=NNS(C)(=O)=O)C1=C2CCCC1	-3%[8.59 µM]	1%[8.59 µM]
CCN1C(=S)NC(c2cccc(F)c2)C(C(=O)OC)=C1C (centres undefined)	7%[8.59 µM]	20%[8.59 µM]
COC(=O)N[C@@H](c1ccco1)[C@]1(C(C)=O)CCCC1=O	5%[8.59 µM]	?
CC(C)NC[C@@H](O)COc1cccc2[nH]ccc12	1%	2%
COc1cccc(-n2ncc3c(NN=Cc4ccc(C(=O)NCCN(C)C)cc4)ncnc32)c1	11%	10µM*
COc1ccc(OC)c(CN2CCCC(c3nc(C)ncc3-c3ccc(F)cc3)C2)c1 (centres undefined)	-22%	?
COc1ccccc1CNc1nc(-c2ccccc2CN(C)C)nc2ccccc12	?	11µM*
COC(=O)[C@H]1C(OC)[C@@H](OC(=O)c2cc(OC)c(OC)c(OC)c2)C[C@@H]2CN3CCc4c([nH]c5cc(OC)ccc45)[C@H]3C[C@H]21 (some centres undefined)	1%	-6%
C=CCOc1ccccc1OCC(O)CNC(C)C (centres undefined)	-2%[17.8 µM]	11%[17.8 µM]
CCOC(=O)CN1C(=O)NC(c2ccc(Br)cc2)C(C(=O)OC)=C1C (centres undefined)	-4%[8.59 µM]	-10%[8.59 µM]
CCN(CC)CCOc1ccc(/C(=C(\Cl)c2ccccc2)c2ccccc2)cc1	14µM*!	.
Nc1nc(-c2ccccn2)c(-c2ccc3ncccc3n2)s1	48%	43%
O=C(N[C@H]1CN2CCC1CC2)c1ccc(Cl)cc1	-10%	?
O=C1CS(=O)(=O)N(Cc2ccccc2)[C@H]1Cc1ccccc1	3%	21%
CN(C)CCC1(c2ccc(Cl)cc2)Cc2ccccc2C(=O)O1 (centres undefined)	-15%	35µM*
CCS(=O)(=O)c1ccc(OC)c(Nc2ncc(-c3cccc(C(C)=O)c3)o2)c1	-31%	-27%
CC(=O)OC[C@H]1O[C@@H](ON=C(C)CCN2CCCCc3nc(C)c(C)cc32)[C@H](OC(C)=O)[C@@H](OC(C)=O)[C@H]1OC(C)=O	-10%[8.59 µM]	1%[8.59 µM]
COC(=O)[C@@H]1CC[C@H](C)[C@@H](c2ccc(C)cc2)N1C(=O)c1ccc(C=NO[C@@H](C)c2cn([C@H](CO)Cc3ccccc3)nn2)cc1	.	5%[8.59 µM]
COC[C@H]1O[C@@H]2O[C@@H]1[C@@H](C=Cc1ccccc1)C[C@H]2C	20%[8.59 µM]	5%[8.59 µM]
CCN1C(=O)[C@@H]2[C@H]3[C@H](O)[C@H](O)CC(=NO[C@H](C)c4cn([C@H](CO)Cc5ccccc5)nn4)[C@@H]3CC[C@H]2C1=O	.	-11%[8.59 µM]
SMILES	Lassa entry	Marburg entry
CC(C)CON=C1C[C@@H](O)[C@@H](O)[C@@H]2[C@H]3C(=O)N(C4CCCCC4)C(=O)[C@@H]3CC[C@H]12	31%[8.59 µM]	?
CC1(C)CC(n2cnc(-c3ccc(F)cc3)c2-c2ccnc(N)n2)CC(C)(C)N1	27%	?
CNc1nc(-c2ccc(N(C)C)cc2)nc2ccccc12	-7%	18µM*
CCOC(=O)[C@@H]1CSCCS(=O)(=O)N1C(=O)c1ccc(Br)cc1	10%	13%
C[C@@H]1CC[C@H]2C(=O)N(Cc3ccccc3)C[C@H](O)CN2[C@@H]1c1ccc(Br)cc1	-1%[8.59 µM]	3%[8.59 µM]
COC(=O)c1cc(CNC(=O)c2ccccn2)cc(NC(=O)c2ccccc2OC)c1	-27%	-27%
COc1cc(/C=C/C(=O)CC(=O)/C=C/c2ccc(O)c(OC)c2)ccc1O	32µM*!	?
OC[C@@H](O)[C@H]1O[C@@H]2O[C@@H](C(Cl)(Cl)Cl)O[C@@H]2[C@H]1O	-5%	-8%
CNCCCC1c2ccccc2C=Cc2ccccc21	?	7.1µM*
COc1ccc2c(c1OC)C(=O)O[C@@H]2[C@H]1c2c(cc3c(c2OC)OCO3)CCN1C	-15%	?
Nc1nccc(-c2c(-c3ccc(F)cc3)nn3cc(C(F)(F)F)ccc23)n1	28%	30%
c1ccc(Oc2ccc(Nc3ncc(-c4ccccc4)o3)cc2)cc1	.	5%
O=c1ncccn1[C@@H]1O[C@H](CO)C(O)[C@@H]1O (some centres undefined)	-3%	-4%
N#C[C@@H]1C[C@@H]2C[C@@H]2N1C(=O)[C@@H](N)C12CC3CC(CC(O)(C3)C1)C2	-1%	1%
Cc1ccc(-c2c(C)cc3oc(=O)cc(-c4ccccc4)c3c2C)cc1	?	-17%
Cc1cccc2c(N3CCCC3)nc(CNS(=O)(=O)c3ccccc3F)nc12	5%	?
CC(C)CON=C1C[C@@H](O)[C@@H](O)[C@@H]2[C@H]3C(=O)N(C[C@@H]4CCCO4)C(=O)[C@@H]3CC[C@H]12	-8%[8.59 µM]	-10%[8.59 µM]
COc1cccc(CCc2ccccc2OCC(CN(C)C)OC(=O)CCC(=O)O)c1 (centres undefined)	22µM*	11µM*
